According to PubChem BioAssay (NCI):
Values joined by “and” are separate entries in the source; they are usually repeats but may differ in a detail not shown here. Identical values can stand only once. This is part of a sample that, as a whole, favours compounds with a hit. Of some 83,000 tested, about 20% had one in any assay.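 Step 1: grow cells in 96-well plates. Step 2: add test compound at a single concentration. Step 3: incubate 48 h. Step 4: record percent growth.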 Active and inactive are the calls of the source.

Tested on: IGROV1 ovarian
Assay: NCI-60 one-dose screen, 48 h (100 = growth as untreated, 0 = no growth, -100 = all killed)
Conditions: 10 µM
Protocol: Growth inhibition of the IGROV1 human tumor cell line is measured as a screen for anti-cancer activity. Cells are grown in 96 well plates and exposed to the test compound for 48 hours. Compounds are tested at a single concentration, which is 10^-5 M for most compounds. The reported endpoint is percent growth (GI% or GIPRCNT), where numbers from 0 - 100% represent growth inhibition, and numbers from -100% - 0 represent cell death. For example, a value of 40 represents 60% growth inhibition. A value of 0 means no net growth occurred over the course of the experiment. A value of -40 indicates 40% of cells at the beginning of the experiment died by the end of the experiment. A value of -100 means all cells are dead at the end of the experiment.
NCI-60 Human Tumor Cell Lines Screen was performed using the standard one-dose NCI protocol, which is described in more detail at https://dtp.cancer.gov/discovery_development/nci-60/default.htm.
Compounds with GIPRCNT values below 10 were considered active. Activity score was based on GIPRCNT using the following formula: […]
Score is 0 for GIPRCNT values of 100 or above, 50 for GIPRCNT values of 0, and 100 for GIPRCNT values of -100.

Row | SMILES | growth
1 | O=c1ccn2c(n1)OC1CC2OC1COC(c1ccccc1)(c1ccccc1)c1ccccc1 (stereo not given) | 115% (inactive)

Same assay, conditions: 10 µM unless noted

Row | SMILES | growth
2 | O=C(OCc1ccccc1)c1ccccc1 | 120% (inactive) and 87.4% (inactive)
3 | Cc1cc2ccccc2c2cc3ccccc3cc12 | 61.8% (inactive)
4 | CN(C)C(=S)N(C)C | 153% (inactive)
5 | C(=N\OCCc1ccccc1)/c1ccccn1 | 111% (inactive)
6 | Cc1onc(-c2c(F)cccc2Cl)c1-c1ncc(-c2ccc(Cl)cc2)o1 | 49.1% (inactive) and 33.3% (inactive)
7 | CCCCCc1cc[n+](CC(=O)c2ccccc2)cc1 | 91.6% (inactive) and 108% (inactive)
8 | O=[N+]([O-])c1ccc(N/N=C/C2CCCCCC2)c([N+](=O)[O-])c1 | 91% (inactive)
9 | CCCCCCCCCCCCCCCCC(=O)O | 107% (inactive)
10 | CCCC(=O)Oc1ccc(CC)cc1 | 104% (inactive)
11 | O=C(c1ccncc1)c1c(Cc2ccccc2)ccc2ccccc12 | 18% (inactive)
12 | CC(=O)Oc1ccc(C2(c3ccc(OC(C)=O)cc3)C(=O)Nc3ccccc32)cc1 | 65% (inactive) and 46.1% (inactive)
13 | CN(C=O)c1ccccc1 | 102% (inactive)
14 | CN(C)c1ccc(C(=N)c2ccc(N(C)C)cc2)cc1 | 35.2% (inactive) and 46% (inactive)
15 | CC(C)(C)C1CCC(=NO)CC1 (stereo not given) | 99.5% (inactive)
16 | CCN(CC)C(=S)SCCO | 107% (inactive)
17 | CCOC(=O)CN1CCC(C(=O)OCC)CC1 | 122% (inactive)
18 | Nc1c(S(=O)(=O)O)cc(Br)c2c1C(=O)c1ccccc1C2=O | 105% (inactive) and 88.9% (inactive)
19 | O=C1c2cccnc2-c2ncccc21 | 113% [100 µM] (inactive)
20 | Nc1ccc2ccc(NS(=O)(=O)N3CCCCC3)cc2c1 | 76.3% (inactive)

Row | SMILES | growth
21 | O=C(/C=C/C=C/c1ccc2c(c1)OCO2)N1CCCCC1 | 105% (inactive) and 6.71% (active)
22 | CC(NC(=O)CCl)c1ccccc1 (stereo not given) | 104% (inactive)
23 | Cc1cnc(N)s1 | 103% (inactive)
24 | N#Cc1c[nH]n2ccnc12 | 93.1% (inactive)
25 | CC1(C)OC(=O)C(=Cc2ccc(C#N)cc2)C(=O)O1 | 107% (inactive) and 105% (inactive)
26 | O=C(c1ccc(Cl)cc1)C1C(c2ccccc2)C1[N+](=O)[O-] (stereo not given) | 103% (inactive)
27 | O=C(NC(=O)c1ccc(F)c(Cl)c1)NC1CC1 | 113% (inactive) and 109% (inactive)
28 | Cc1ccc2cccc([N+](=O)[O-])c2n1 | 109% (inactive) and 114% (inactive)
29 | CCN(CC)CCO/N=C1\CC(c2ccc(OC)c(OC)c2)Oc2ccccc21 (stereo not given) | 88.8% (inactive)
30 | COc1ccc(CCN=Cc2ccc(Cl)cc2)cc1OC | 105% (inactive)
31 | O=[N+]([O-])c1cccc2ccc(N/N=C/c3ccccc3O)nc12 | -10.5% (active)
32 | CC(O)CCNC(c1ccccc1)C(O)c1ccccc1 (stereo not given) | 95.9% (inactive)
33 | Nc1[nH][nH]c(=O)c1N=Nc1ccccc1 | 109% (inactive) and 104% (inactive)
34 | O=C(O)C1CSCN1 (stereo not given) | 106% (inactive)
35 | COc1cc(NCCCCCCCNC(C)C)c2nccc(C)c2c1 | 82.3% (inactive) and 85.9% (inactive)
36 | COC(=O)c1ccccc1Cl | 105% (inactive)
37 | O=P(O)(O)OC1C(OP(=O)(O)O)C(OP(=O)(O)O)C(OP(=O)(O)O)C(OP(=O)(O)O)C1OP(=O)(O)O.[Cu+2] (stereo not given) | 86.9% (inactive)
38 | CCCCC/C(C)=N\NC(N)=S | 89.7% (inactive)
39 | N#Cc1c(N)nc2c(c(-c3ccc(Cl)cc3)nn2-c2ccccc2)c1C#N | 99.2% [100 µM] (inactive)

Same assay, conditions: 100 µM

Row | SMILES | growth
40 | O=c1ccn2c(n1)OC1CC2OC1COC(c1ccccc1)(c1ccccc1)c1ccccc1 (stereo not given) | 85.4% (inactive)
